Only some compounds are listed: those with a hit (about 4.6% of all), similar ones and a draw of the others.
USP7 inh – human USP7 deubiquitinase inhibition | purified USP7, Ub-rhodamine cleavage fluorescence | AID 1645854 | Q93009 | 47,000 tested, 0.3% active | inhibition, % at 20 µM
Target sequence (Q93009 whole entry, looked up): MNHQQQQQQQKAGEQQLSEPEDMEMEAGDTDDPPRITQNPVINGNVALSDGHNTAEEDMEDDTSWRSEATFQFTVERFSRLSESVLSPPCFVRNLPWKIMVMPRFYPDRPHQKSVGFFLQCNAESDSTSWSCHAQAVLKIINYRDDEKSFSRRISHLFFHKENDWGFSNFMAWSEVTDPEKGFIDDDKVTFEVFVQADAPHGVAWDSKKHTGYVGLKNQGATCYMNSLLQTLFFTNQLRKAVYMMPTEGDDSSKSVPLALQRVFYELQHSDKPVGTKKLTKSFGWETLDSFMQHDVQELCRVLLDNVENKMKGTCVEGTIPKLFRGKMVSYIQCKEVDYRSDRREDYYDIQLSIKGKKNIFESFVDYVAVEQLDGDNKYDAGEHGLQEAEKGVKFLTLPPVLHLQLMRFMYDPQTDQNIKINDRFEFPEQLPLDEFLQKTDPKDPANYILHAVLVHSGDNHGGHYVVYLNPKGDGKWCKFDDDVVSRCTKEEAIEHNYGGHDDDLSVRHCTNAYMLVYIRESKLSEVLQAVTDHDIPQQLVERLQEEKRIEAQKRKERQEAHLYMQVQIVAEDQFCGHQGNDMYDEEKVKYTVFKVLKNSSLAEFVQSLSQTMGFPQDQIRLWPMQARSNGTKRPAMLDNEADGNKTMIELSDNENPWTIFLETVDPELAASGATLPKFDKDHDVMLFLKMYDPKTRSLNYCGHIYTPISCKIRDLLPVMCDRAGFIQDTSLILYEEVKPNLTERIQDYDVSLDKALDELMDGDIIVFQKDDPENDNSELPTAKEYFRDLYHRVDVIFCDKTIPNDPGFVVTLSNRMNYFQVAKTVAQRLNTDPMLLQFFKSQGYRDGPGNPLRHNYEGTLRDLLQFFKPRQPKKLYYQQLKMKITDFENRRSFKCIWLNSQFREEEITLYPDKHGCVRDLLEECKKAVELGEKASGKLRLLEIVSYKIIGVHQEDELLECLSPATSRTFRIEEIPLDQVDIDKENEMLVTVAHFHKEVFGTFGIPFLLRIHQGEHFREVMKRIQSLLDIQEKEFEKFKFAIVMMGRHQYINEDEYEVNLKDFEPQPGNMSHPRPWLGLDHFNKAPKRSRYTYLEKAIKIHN
USP10 block – human USP10 deubiquitinase inhibition; purified USP10, Ub-rhodamine fluorescence, 60 min; 47,000 tested, 1.1% active; inhibition, % at 20 µM
UCHL1 block – blocks human UCHL1 ubiquitin-rhodamine cleavage | P09936 | purified UCHL1, Ub-rhodamine cleavage fluorescence | inhibition, % at 20 µM | 47,000 tested, 0.2% active | AID 1645859
USP8 block – inhibitors of human USP8 deubiquitinase; purified USP8, Ub-rhodamine cleavage fluorescence, 30 min; AID 1645853; 47,000 tested, 4.2% active; inhibition, % at 20 µM
* hit, by the source's call; . = not tested or not shown. Rule as the data show it: active = inhibition above about 30%; inactive = the rest.

SMILES	USP7 inh	USP10 block	UCHL1 block	USP8 block
COc1ccc(CC(=O)Nc2nc3c(s2)CCC3)cc1	-1	-1	3	23
COc1ccccc1CNC(=O)CCn1c(=O)c2ccccc2n(Cc2ccccc2C#N)c1=O	5	4	1	2
Cc1ccc(-c2cc(C(F)F)n3ncc(C(=O)Nc4ccc(O)cc4)c3n2)cc1	14	44*	8	60*
Fc1cccc(-c2nnc3sc(-c4ccco4)nn23)c1	6	0	0	43*
COc1ccccc1CNC(=O)c1cnc(N2CCCC2)nc1N	0	-5	3	-15
O=C(COc1ccc(F)cc1)Nc1cc(F)c2nc(N3CCOCC3)ccc2c1	-17	-11	-14	41*
Cc1nn(-c2ccccc2)c2[nH]c(=O)c(CNCc3ccco3)cc12	4	-2	0	-5
COc1ccc(NC(=O)c2ccccc2OCC(=O)Nc2ccccc2C(F)(F)F)c(C)c1	0	5	-1	52*
O=C(Cn1c(COc2ccccc2)nc2ccccc21)Nc1cc(Cl)ccc1Cl	12	26	3	55*
CCOC(=O)C1CCN(C(=O)c2ccc3c(c2)NC(=O)C(CS(=O)(=O)Cc2ccccc2Cl)N3)CC1 (configuration not stated)	-14	-12	-3	49*
CC(C)(C)C(=O)Nc1ccnn1C1CCN(Cc2cnn(-c3ccccc3)c2)CC1	0	-2	0	-6
O=C(NCCC1=CCCCC1)c1cc2c(s1)CS(=O)(=O)C2	-2	-1	1	-2
O=C(NCCc1c[nH]c2ccccc12)NCc1ccc(Cl)cc1Cl	0	9	8	2
CC1=C(C(=O)N2CCCCC2)C(c2cccs2)n2c(nc3ccccc32)N1 (configuration not stated)	-2	-1	0	-5
CC(C)CC[C@H]1O[C@@H](CC(=O)O)Cc2cc3c(c(O)c21)C(=O)c1sc(=O)n(C)c1C3=O	-63	-6	25	-18
COc1ccccc1/C=C/C(=O)NC(Cc1ccccc1)c1nc2ccccc2[nH]1 (configuration not stated)	-4	-6	6	92*
CCC1CCCCN1CCCN1C(=O)C2C(C(=O)Nc3cccc(Cl)c3)C3C=CC2(O3)C1C(=O)NC1CCCCC1 (configuration not stated)	-20	-6	0	10
COc1ccc(Cl)cc1NC(=O)Cn1c(=O)n(CCC(=O)NC2CCCC2)c(=O)c2ccccc21	-7	43*	2	24
O=C1COc2ccc(Cl)cc2CN1Cc1ccccc1	-11	1	0	-2
Cc1nn(C)cc1C(C)NC(=O)c1cc2c(s1)CN(C1CC1)C2 (configuration not stated)	-4	-5	1	31*
O=c1[nH]c(C2CCN(S(=O)(=O)c3ccc(S(=O)(=O)NC4CCCCC4)cc3)CC2)nc2c1nnn2Cc1c(Cl)cccc1Cl	20	42*	7	40*
Fc1ccccc1CN1CC[C@H](c2nnc(-c3ccncc3)o2)C1	0	-1	0	-4
O=C(NCc1ccc(F)cc1)N1CCC(Nc2cccnc2)C1 (configuration not stated)	-20	-6	-8	35*
CC(C)OC(=O)c1cc2c(ccn2C)n1CC(=O)N(Cc1ccc(Cl)cc1)c1ccccc1	-22	-4	-1	67*
Cc1ccccc1S(=O)(=O)N1CCC(n2cnnc2C2CC2)CC1	-4	-3	-2	-1
SMILES	USP7 inh	USP10 block	UCHL1 block	USP8 block
Cn1cc(C(=O)Nc2cccnc2)c2nn(-c3ccccc3)c(=O)c-2c1	7	3	2	31*
COc1cc(Cl)ccc1Nc1ncc(C(=O)Nc2ccc3c(c2)OCO3)c2ccccc12	9	6	2	39*
CC(C)CC1Nc2ccc(C(=O)N3CCN(c4ccccn4)CC3)cc2NC1=O (configuration not stated)	8	4	5	53*
CCc1ccc(-n2ccc(=O)c(-c3nc(-c4cccc(F)c4)no3)n2)cc1	-15	4	-4	34*
c1ccc2c(c1)CCN(Cc1nc(-c3ccc(N4CCOCC4)nc3)no1)C2	0	-6	3	36*
O=c1oc2ccccc2cc1-c1nc(-c2ccc(Oc3ccccc3)cc2)cs1	70*	0	9	53*
COc1cccc(NC(=O)CCc2nc3sc4c(c3c(=O)[nH]2)CCCCC4)c1	-9	-7	-5	-24
CCn1nnc2c(NCc3ccccc3Cl)ncnc21	-4	-1	0	-9
O=C(O)c1cccc2ncc(-c3ccc4ccccc4c3)nc12	2	-1	2	-30
O=C(Cn1c(-c2ccc(F)cc2)nc2ccccc21)NC1CCCCC1	-48	-3	-1	34*
O=C(CCn1c(=O)c2ccccc2n(CC(=O)Nc2ccc(F)cc2F)c1=O)NCCc1ccccc1	4	10	-6	25
CC(=O)N1CCc2c(sc(NC(=O)C3CC3)c2C(N)=O)C1	-13	-2	-11	50*
O=C(Cn1c(-c2nc(-c3cccc(F)c3)no2)cccc1=O)NCc1ccco1	5	38*	13	87*
CCc1cc(C(=O)N2CCCCC2c2nnc(-c3cnccn3)o2)cs1 (configuration not stated)	0	1	-1	-1
Cc1ccc2c(C)c(C(=O)N(Cc3ccc(Cl)cc3)Cc3ccco3)oc2c1C	12	16	8	49*
COCCOc1ccc(C(=O)N[C@H](C)c2nc3cc(-c4ccccc4F)ncn3n2)cc1	0	5	-1	3
O=C(Cn1ccc2ccn(Cc3ccccc3)c2c1=O)Nc1cccc(F)c1	6	9	-1	32*
COc1ccccc1OC(C)C(=O)Nc1ccc2nsnc2c1 (configuration not stated)	-4	4	6	73*
O=C(Nc1ccccc1F)c1nc(-c2cn(-c3ccc(F)cc3)nn2)no1	-13	25	11	90*
Nc1c(-c2nc(-c3ccccc3)cs2)nnn1-c1ccccc1	0	1	4	3
O=C(Nc1ccc2c(c1)CCC2)c1cc(N2CCN(c3ccc(F)cc3)CC2)nc2ccccc12	4	-1	-1	8
Brc1ccc(C2=CC(c3cccs3)n3c(nc4ccccc43)N2)s1 (configuration not stated)	-74	-3	-59	42*
O=c1cc(-c2cncc(Br)c2)nc(-c2ccccc2)[nH]1	3	10	1	34*
CC(C)NC(=O)C1CCCN(S(=O)(=O)N(C)C2CCCCC2)C1 (configuration not stated)	.	2	-1	1
COc1ccccc1OCc1nnc(SCC(=O)c2ccc(F)cc2)n1C	-4	-1	0	-7

Assay outcomes from PubChem.
